# Most compounds without a hit are left out; they make up all but 0.85% or so of the library.
# Six1-Eya2 inh: qHTS Assay for Inhibitors of the Six1/Eya2 Interaction | AlphaScreen GST-Six1/His-Eya2 binding, biochemical; stronger effect = lower value | activity change, % (test concentration not listed) | AID 651725, 2012 | Homeobox protein SIX1 (Homo sapiens) + Protein phosphatase EYA2 (Homo sapiens), … | actives 0.56% (n = 360,000); note: % is set by controls: 0 for no effect and ±100 for the full control effect
#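 Homogeneous AlphaScreen proximity assay pairing GST-Six1 with His-tagged Eya2 (added as 5X mix: 250 nM and 500 nM) in 50 mM Tris pH 8.0, 300 mM NaCl, 1 mM TCEP. Glutathione donor and nickel acceptor beads; 1 h, 37 °C, dark.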
# TSHR antag: Antagonists of the Thyroid Stimulating Hormone Receptor: HTS campaign | Thyrotropin receptor (Homo sapiens), P16473 | TSHR-expressing cells, TSH-stimulated cAMP HTRF, 2 h; stronger effect = lower value | activity change, negative = inhibition, % at 11.5 µM | actives 0.2% (n = 330,000) | AID 504810, 2011;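 active = activity change below a set negative limit, meaning inhibition stronger than a set level, cut at about -70% in these data; inconclusive = activity change between two set negative limits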; note: % is set by controls: 0 for no effect and ±100 for the full control effect
# Target sequence (P16473 whole entry, looked up): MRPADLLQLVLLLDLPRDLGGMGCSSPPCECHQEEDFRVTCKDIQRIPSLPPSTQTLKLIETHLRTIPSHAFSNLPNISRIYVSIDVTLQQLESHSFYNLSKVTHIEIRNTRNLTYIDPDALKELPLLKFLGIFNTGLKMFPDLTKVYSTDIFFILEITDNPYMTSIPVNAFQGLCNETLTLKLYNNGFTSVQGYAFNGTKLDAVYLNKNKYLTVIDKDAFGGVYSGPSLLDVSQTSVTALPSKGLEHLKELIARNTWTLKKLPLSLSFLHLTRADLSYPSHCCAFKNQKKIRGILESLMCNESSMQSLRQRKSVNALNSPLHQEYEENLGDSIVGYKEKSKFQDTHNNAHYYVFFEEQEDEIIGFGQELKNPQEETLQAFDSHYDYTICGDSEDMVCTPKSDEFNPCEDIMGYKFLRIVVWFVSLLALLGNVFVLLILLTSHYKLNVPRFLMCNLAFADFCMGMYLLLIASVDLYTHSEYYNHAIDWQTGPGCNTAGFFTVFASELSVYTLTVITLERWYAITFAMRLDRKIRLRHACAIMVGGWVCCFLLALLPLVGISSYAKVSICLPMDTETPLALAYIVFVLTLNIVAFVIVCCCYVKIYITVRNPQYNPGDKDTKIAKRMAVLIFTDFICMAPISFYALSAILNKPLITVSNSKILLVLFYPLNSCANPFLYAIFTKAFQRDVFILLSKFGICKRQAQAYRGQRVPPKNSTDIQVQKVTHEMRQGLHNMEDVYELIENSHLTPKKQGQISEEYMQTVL
#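 Inhibition of cAMP made by TSHR-expressing cells under TSH stimulation (4nM final, EC80; 2 h, 37 deg C) is quantified with a one-step lysis HTRF kit, anti-cAMP cryptate versus cAMP-d2.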
# ASM inhibitor: Inhibitors of Secretory Acid Sphingomyelinase (S-ASM): qHTS; Potency, µM (series often up to 57.5 µM), inactives show at the top dose activity change, negative = inhibition, hits mostly inhibitors; placental ASM, HMU-PC fluorogenic substrate, 60 min; actives 0.006% (n = 340,000); AID 504937, 2011; Sphingomyelin phosphodiesterase (Homo sapiens), P17405; active = well fitted inhibition curve with a large enough effect; inconclusive = small, poorly fitted or top-dose-only effect; inactive = no such curve, though single readings can be large or run the other way; note: potency is the fitted concentration of half-maximal effect
#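 Human placenta-derived ASM preincubated with compound 10 min at room temperature, then reacted with 9 uM (final) fluorogenic HMU-PC substrate for 60 min at 37 C. Stop solution raises pH to 10; fluorescence read at Ex 386/Em 447 nm.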
# CtBP-E1A inh: qHTS Assay for Inhibitors of the CtBP/E1A Interaction; CtBP / adenovirus E1A interaction (AlphaScreen); AlphaScreen GST-E1A/His-CtBP binding, 1536-well; stronger effect = lower value; activity change, % (concentration not given with the values); actives 0.49% (n = 340,000); note: % is set by controls: 0 for no effect and ±100 for the full control effect
#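 Steps: dispense buffer (Tris pH 8.0, NaCl 300 mM, TCEP 1 mM, BSA, Tween 20); add 5X protein mix (GST-E1A, His-CtBP, 125 nM each); pin 23 nL compound; 2 h at 37 °C, dark; add 5X beads (50 ug/mL); 1 h; read.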
# Chronic BCR inh: qHTS Assay to Find Inhibitors of Chronic Active B-Cell Receptor Signaling | Potency, µM (titrated, usually from 46.1 µM), without a hit: at the highest dose activity change, negative = inhibition, most hits filed as inhibitors | ABC-DLBCL IkBa-CBG/CBR reporter, luminescence ratio, 4 h | actives 0.05% (n = 340,000) | AID 493014, 2011; active = well fitted inhibition curve with a large enough effect in the signal ratio, with a control signal flat, not every such curve was filed as active; inconclusive = small, poorly fitted or top-dose-only effect, or effect the other way, or a change in a side signal; the % refers to the signal ratio;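 note: potency is the fitted concentration of half-maximal effect; plate controls were basal doxycycline-induced cells for no effect and cells given 10 µM MG132 for full effect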
#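 Concentration-response series (up to 46 uM) were applied to TMD8 dual-reporter cells for 4 h at 37C with doxycycline. Green/red ratio, after filter-overlap correction, defined %Activity; red signal alone was normalised to basal cells and zero luminescence.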
# Starred values were filed as active, the others as inactive; ? = inconclusive; . = not tested or not shown. Cut-off read from the data, not from the text of the source, unless noted: active = activity change below about -65%; inconclusive = mostly about -30% to -63%; inactive = weaker than that.
SMILES,Six1-Eya2 inh,TSHR antag,ASM inhibitor,CtBP-E1A inh,Chronic BCR inh
Cc1cc(SCC(=O)Nc2ccc(C(F)(F)F)cc2)nc(=O)[nH]1,.,.,.,.,12.6%
O=C(CSc1nc(=O)[nH]c2c1CCC2)Nc1cc(C(F)(F)F)ccc1Cl,.,.,.,.,27.1%
COc1cccc(/C=N/NC(=O)C(=O)NCc2ccco2)c1O,-89.3*,-3.4,4.1%,-97.3*,5.8%
CCOc1ccccc1CNC(=O)c1cc(-c2ccc(OC)cc2)nc2ccc(C(C)C)cc12,.,.,.,.,2.8%
CN1CC(c2ccccc2)C2(SC(=S)N(Cc3ccco3)C2=O)C12C(=O)Nc1ccccc12 (stereo not drawn),-23.1,-3.9,-2.7%,-20.7,4.6%
Cc1ccc(/C(=N/Nc2ncnc3ccccc23)C(=O)O)cc1,-84.0*,5.7,3.6%,-77.3*,?
Cc1cc(-n2c(C)nc3ccccc3c2=O)ccc1NC(=O)c1ccc(C)c([N+](=O)[O-])c1,.,.,.,.,11.1%
O=[N+]([O-])c1ccc(NN=Cc2ccccc2O)nc1,-78.2*,.,4.3%,-78.9*,.
O=C(N/N=C/c1sc2ccccc2c1O)c1ccccc1,-86.6*,-9.1,-1.9%,?,?
CCc1ccc(NC(=O)c2sc3ncnc(N(C)C4CCCCC4)c3c2C)cc1,.,.,.,.,13.1%
O=C(NCc1cc([N+](=O)[O-])ccc1O)c1cccc(NS(=O)(=O)c2ccccc2)c1,-82.7*,-12.3,-12.6%,-89.0*,?
C=CCn1c(COc2ccc(Cl)cc2)nnc1SCC(=O)N/N=C/c1cccc(O)c1,-11.1,-2.8,-5.4%,-6.3,4.8%
NC1(C(=O)O)CSSC1,-88.0*,.,0.9%,-0.2,.
COc1cccc(N2CCN(c3ncnc4c3[nH]c3ccccc34)CC2C)c1 (stereo not drawn),.,-100.2*,.,.,?
Cc1ccccc1Nc1c(-c2cccnc2)nc2ccccn12,-3.2,15.5,2.4%,-17.5,5.7%
N.N.O=C(O)C1(C(=O)O)CCC1.[Pt+2],.,-29.2,.,.,.
COc1ccc2c(c1)c1ccc3c(c1n2C)C(=O)C=CC3=O,-68.7*,-23.6,-5.2%,.,0.0%
O=C(COc1ccc(-c2ccccc2)cc1)N1CCN(C(=O)c2cccs2)CC1,-74.1*,-12.4,-12.0%,7.0,2.5%
CN(Cc1ccco1)Cc1ccc(O)c2ncccc12,.,-3.0,2.1%,.,?
COc1cnc(-c2ccccn2)nc1N(C)C,-89.1*,9.9,0.7%,-93.8*,-12.3%
S=C(Nc1ccccn1)c1ccccn1,-91.7*,0.0,-0.8%,-88.8*,?
CCC(=O)NC1=C(NC(C)c2ccccc2)C(=O)c2ccccc2C1=O (stereo not drawn),-8.6,-19.6,6.6%,-6.2,?
O=C(NC(=S)NNC(=O)c1ccc(Cl)cc1Cl)c1cccnc1,0.1,-0.8,-1.1%,-9.6,?
CCOC(=O)c1c2c3c(c(Cl)ccc3[nH]c1=O)C(=O)c1ccccc1-2,-76.4*,-14.2,-16.9%,-89.1*,1.0%
O=C(NC(=S)NNC(=O)c1ccccc1O)c1cccc([N+](=O)[O-])c1,-77.4*,-0.1,-2.0%,-90.3*,?
SMILES,Six1-Eya2 inh,TSHR antag,ASM inhibitor,CtBP-E1A inh,Chronic BCR inh
Fc1ccc(CNc2ccc(N3CCN(Cc4ccccc4)CC3)cc2)cc1,-72.3*,13.0,4.4%,-73.5*,-2.4%
CC(=O)c1cccc(NC(=O)CSc2nnc3ccc(-c4ccc(Cl)cc4)nn23)c1,.,.,.,.,6.6%
C/C(CC(=O)Nc1ccc(Cl)cc1C(F)(F)F)=N\NC(N)=S,-0.3,-1.8,4.0%,10.5,11.2µM*
O=C(N[C@@H]1CC[C@H](CCn2cc(-c3ccccn3)nn2)O[C@@H]1CO)c1ccncc1,-75.6*,.,.,-20.1,.
Cc1ccc(N/N=C(\Cc2nc3ccccc3[nH]2)c2ccccc2)cc1,-15.8,11.2,78.7%,-6.4,23.1µM*
COCCNC(=S)N/N=C/c1ccccc1C(=O)O,3.6,-7.0,1.8%,0.5,14.7%
Cc1nnc2sc(SCC(=O)Nc3ccc(Br)cc3)nn2c1=O,-86.7*,22.2,5.7%,14.8,?
COc1cc(/C=N/n2cnnc2)ccc1OCCOc1ccccc1,7.7,-5.4,-2.1%,-4.8,?
O=Nc1c(O)[nH]c2ccc(F)cc12,-13.5,-4.5,-3.4%,-4.6,-8.0%
CCCn1nc([N+](=O)[O-])c(C(C#N)c2nc3ccccc3s2)c(Cl)c1=O (stereo not drawn),-29.4,-76.0*,-19.1%,-24.7,?
Cc1[nH]c2ccccc2c1/C=N/Nc1ccccc1[N+](=O)[O-],-68.8*,-19.1,-10.9%,?,?
CCOC(=O)C1CCN(c2nc(-c3ccc(Br)cc3)cs2)CC1,.,-18.9,.,.,.
O=C(CSc1nncs1)N1c2ccccc2Sc2ccccc21,-4.9,-70.9*,0.8%,-6.1,-6.2%
COc1cc([N+](=O)[O-])cc(/C=N/NC(=O)C(C)Nc2ccccc2C)c1O (stereo not drawn),?,-6.4,-11.4%,-73.2*,?
COc1ccc(CC(=O)N2CCc3cc(OC)c(OC)cc3C2COc2cc(C)cc(C)c2)cc1OC (stereo not drawn),.,.,.,.,-0.9%
O=[N+]([O-])c1cnc(Sc2ccncn2)s1,-13.1,-89.4*,1.9%,.,?
O=C(NC(=S)NNC(=O)c1cnccn1)c1ccc(Cl)cc1,-91.8*,2.7,-0.7%,-95.4*,1.0%
COc1cccc(/C=N/NC(=O)c2c(-c3ccccc3)noc2C)c1O,-89.6*,-5.1,1.2%,-91.4*,-41.1%
Oc1c(Cl)cc(CN2CCCCC2)c2cccnc12,.,11.6,.,.,?
Cn1cc(Cl)c(C(=O)N/N=C/c2ccc3c4c(cccc24)CC3)n1,-21.4,-79.9*,69.6%,?,?
